# A selection: hits, their analogues and other compounds. The true share with any hit is near 8.3%.
# HCV inhibitor: HCV inhibition. Huh7.5.1 HCVcc-Cre infection, luciferase reporter, 44 h. Potency, µM (doses to about 41.8 µM), without a hit: at the top dose activity change, negative = inhibition, actives largely listed as inhibitors. actives 3.4% (n = 340,000). AID 651820; note: potency is the fitted concentration of half-maximal effect
#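 Antiviral activity was scored by luciferase reporter output from cells infected with HCVcc-Cre (~0.5 moi) in presence of compound, 44 h infection period, cells seeded 1,000/well 4 h prior.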
# FBPA Giardia inh: Giardia lamblia aldolase inhibition; A8B2U2; actives 0.71% (n = 290,000); Potency, µM (titrated, usually from 59.6 µM), for the others: top-dose activity, negative = inhibition, usual class: inhibitors; purified Giardia FBPA; AID 2451; note: potency is the fitted concentration of half-maximal effect; nearly all actives have a fitted effect of over 55% in size
# Target sequence (A8B2U2 whole entry, looked up): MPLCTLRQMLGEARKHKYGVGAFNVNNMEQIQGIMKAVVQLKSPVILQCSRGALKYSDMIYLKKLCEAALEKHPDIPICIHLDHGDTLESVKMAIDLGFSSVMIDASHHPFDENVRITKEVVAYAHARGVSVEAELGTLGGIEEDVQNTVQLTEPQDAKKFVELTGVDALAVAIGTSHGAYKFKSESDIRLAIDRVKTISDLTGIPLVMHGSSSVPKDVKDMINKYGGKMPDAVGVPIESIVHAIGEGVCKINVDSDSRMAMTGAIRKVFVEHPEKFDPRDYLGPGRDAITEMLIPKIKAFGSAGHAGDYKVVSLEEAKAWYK
#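 40 nM FBPA preincubated 10 min at RT with compound (up to 57.5 uM final), then substrate plus GAPDH/TPI/NAD/arsenate coupling and diaphorase/resazurin added. Fluorescence read after 20 min at RT, 525/598 nm.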
# MARV entry inh: blocks Marburg virus binding to or entry into cells; Marburg virus pseudotyped entry inhibition, cell reporter; Potency, µM (highest dose often 37.8 µM), inactives show top-dose activity change, negative = inhibition, most hits filed as inhibitors; actives 1.8% (n = 300,000); calls by dose curve; tested in HEK293 cells; note: potency is the fitted concentration of half-maximal effect
# HCMV antiviral: human cytomegalovirus inhibition | HFF cells, HCMV-luciferase reporter, 72 h; active compounds read low | activity change, negative = inhibition, % at 57.5 µM | actives 4.5% (n = 410,000) | AID 1259415; in the data active = activity change below about -60%; inconclusive = no clear call, values can overlap the other calls; inactive = above about -39%
#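 Screen run at 2 compound doses on HFFs infected with reporter HCMV, MOI 1 PFU/cell. Luciferase activity from cell lysates at 72 h post infection gave inhibition relative to buffer-only and Salinomycin wells.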
# Lassa entry inh: Lassa virus entry inhibition | Lassa virus pseudotype entry inhibition, cell reporter | Potency, µM (doses to about 37.9 µM), without a hit: at the highest dose activity change, negative = inhibition, most hits filed as inhibitors | actives 1.2% (n = 300,000) | AID 540256; calls by dose curve; tested in HEK293 cells; note: potency is the fitted concentration of half-maximal effect; nearly all actives have a fitted effect of over 50% in size
# FMDV inh: blocks foot and mouth disease virus; Potency, µM (highest dose often 57.9 µM), for the others: at the highest dose activity change, negative = inhibition, most hits filed as inhibitors; FMDV antiviral cell-based qHTS; actives 1.2% (n = 410,000); calls by dose curve; tested in HEK293T cells; note: read-out not given here; potency is the fitted concentration of half-maximal effect; nearly all actives have a fitted effect of over 45% in size
# The depositor's hits bear a star; ? = inconclusive; / = no result shown; + = active, no number; ! = a repeat was not active; [ ] = remark or other dose. Unless noted, calls come from the whole dose curve; as a rule, active = well fitted curve in the direction sought with a large enough effect; inconclusive = small, poorly fitted or top-dose-only effect, or another doubt; inactive = no such curve, though single readings can be large; an effect the other way counts as inactive or inconclusive. % is set by controls: 0 for no effect and ±100 for the full control effect.
SMILES,HCV inhibitor,FBPA Giardia inh,MARV entry inh,HCMV antiviral,Lassa entry inh,FMDV inh
CCc1cc2c(cc3c(=O)n(CC(=O)N4CCCCC4)ncn32)s1,/,/,10%[46.1 µM],-38,/,12%
O=C1C2=C(Nc3ccccc3SC2c2ccc(C(F)(F)F)cc2)c2ccccc21 (centres undefined),/,/,?,-99*,?,?
COc1cccc(Nc2nccc3[nH]c(-c4cccc(C(F)(F)F)c4)nc23)c1,/,/,/,-18,/,/
C/C=C(\C)C(=O)OC1CC(C)(C)C[C@H]2C3=CC[C@@H]4[C@@]5(C)CCC(O[C@@H]6O[C@@H](C(=O)O)[C@@H](O)C(O[C@@H]7OC[C@H](O)[C@@H](O)[C@@H]7O[C@@H]7OC(CO)C(O)[C@@H](O)[C@@H]7O)C6O[C@@H]6OC(CO)C(O)C(O)C6O)[C@@](C)(CO)[C@@H]5CC[C@]4(C)[C@]3(C)CC(O)[C@@]12CO (some centres undefined),11µM*,/,/,?,/,-18%
COc1ccc2cc3cc(C(=O)NCc4ccc5c(c4)OCO5)oc3nc2c1,-7%,-4%,?,-23,0.82µM*,2%
O=C(CCl)Nc1cccc(-c2cnc3ccccc3n2)c1,?,?,?,-98*,?,25µM*
Cc1ccsc1-c1nc(CSCC(=O)N2CCN(c3ccccc3)CC2)c(C)o1,?,-27%,0%,6,/,?
COc1ccc(Cl)cc1NC(=S)N(CCCN1CCOCC1)Cc1cn(C)c2ccccc12,10µM*,?,?,-71*,-14%,-8%
Cc1ccc(S(=O)(=O)N2CCN(c3c([N+](=O)[O-])cc(C(F)(F)F)cc3[N+](=O)[O-])CC2)cc1,-7%,3%,9%,-20,-19%,0%
Nc1nc(CN2CCN(Cc3ccccc3)CC2)nc(Nc2ccccc2)n1,-2%,-14%,?,-22,-9%,-23%
COc1ccccc1NS(=O)(=O)c1cccc(C(=O)N/N=C/c2cn(-c3ccccc3)nc2-c2ccccc2)c1,?,1%,?,?,-1%,15%
CC1=C(C)C(=O)C(CCCCC#CCCCC#CCO)=C(C)C1=O,1%[8.37 µM],18µM*,?,/,21µM*,22µM*
COCCn1c(SCC(=O)Nc2ccc(Cl)c(S(=O)(=O)N(C)C)c2)nc2ccccc21,?,0%,?,1,1%,28µM*
CC(=O)n1nc(-c2cccc(C)c2)nc1SCC(=O)Nc1ccccc1,6%,-4%,-2%,-89*,?,32%
O=C(CSc1nncn2c1cc1occc12)Nc1ccccc1C(F)(F)F,/,/,/,?,0%[46.1 µM],-28%
Cc1cccc(CS(=O)(=O)Cc2ccc(C(=O)NCc3ccccc3)o2)c1,?,/,/,-14,-22%[46.1 µM],-21%
CCOc1cccc(C(=O)NC(=S)Nc2ccc(Cl)cc2C(=O)O)c1,24%,0%,-17%[14.2 µM],-60*,-14%,-17%
Cc1cc(C)cc(OCCOCCn2c(-c3ccc(Cl)cc3)nc3ccccc3c2=O)c1,/,/,7.1µM*,14,-23%[46.1 µM],0%
c1ccc(-c2nnc(SCc3nc4ccccc4[nH]3)n2Cc2ccco2)cc1,-8%,1%,-12%,-68*,8%,-7%
O=C(Nc1ccc(-c2nc3ccccc3o2)c(O)c1)c1cc(-n2cnnc2)ccc1Cl,11µM*,3%,?,-95*,3%,13µM*
COc1ccc(C(=O)Nc2ccc3c(c2)Cc2ccccc2-3)cc1,9%,/,0%,-7,9%,8%
O=C1NC(=O)N(c2ccc3c(c2)OCO3)C(=O)/C1=C\c1ccc(N2CCCCC2)o1,1%,0%,-14%,-66*,-10%,-14%
COc1ccc(CN(C)Cc2c(O)ccc3cc(Br)ccc23)cc1OC,-4%,-10%,?,-66*,4%[46.1 µM],-4%
O=C(Cn1cc(S(=O)(=O)Cc2ccc(F)cc2)c2ccccc21)NCc1ccccc1Cl,/,/,/,0,?,-9%
COc1ccc2c(c1)[C@@]1(OCCC=C[C@@H]1C)C(=O)N2CC1CC1,/,/,-7%[14.2 µM],/,/,/
SMILES,HCV inhibitor,FBPA Giardia inh,MARV entry inh,HCMV antiviral,Lassa entry inh,FMDV inh
C=CCNC(=S)N/N=C/c1ccc(N(CC)Cc2ccccc2)cc1,?,-1%,12µM*,-12,16µM*,?
CC(=O)Nc1ccc(Nc2ccc3cc(S(=O)(=O)N4CCCCC4)ccc3n2)cc1,/,/,/,-5,-4%[46.1 µM],-1%
O=c1[nH]c(-c2ccccc2)cn1C1CCN(Cc2ccc(-c3nc4ccccc4nc3-c3ccccc3)cc2)CC1,/,/,/,118,/,/
O=C1CC(c2nnc(Cc3ccccc3Cl)o2)CN1c1ccccc1 (centres undefined),/,/,3%[46.1 µM],-4,3%[46.1 µM],-4%
CN1CCN(C(=O)CCN2C(=O)/C(=C\c3ccccc3F)SC2=S)CC1,?,0%,/,-21,/,-17%
C=CCNC(=O)[C@H]1C=C(OC)C(=O)C[C@H](c2ccccc2)[C@H]1C,/,/,9%[14.2 µM],/,/,/
COc1ccc(N(CC(=O)NCc2ccc(C)cc2)S(=O)(=O)c2c(C)[nH]c(=O)[nH]c2=O)cc1,20%,0%,8%[46.1 µM],+!,12%[46.1 µM],-13%
Cc1ccc(C)c(OCCn2c(-c3ccc(Cl)cc3)nc3ccccc3c2=O)c1C,/,/,-2%[46.1 µM],37,0%[46.1 µM],-7%
O=c1[nH]c2ccc(NCc3ccc(-c4cccc(Cl)c4)o3)cc2[nH]1,/,/,?,-61*,1%[46.1 µM],-16%
CC(=O)c1ccc(NC(=O)CN2CCC(C(=O)c3ccc(F)cc3)CC2)cc1,?,4%,-24%[46.1 µM],17,-27%,-5%
Cc1cccc(C)c1NC(=O)CN(C)CC(=O)Nc1ccccc1Oc1ccccc1,3%,-6%,?,-26,?,-25%
CC(C)Cn1nnnc1S(=O)(=O)CCc1ccccc1,/,0%,/,/,/,/
COc1cccc(CN(C)C(=O)c2cc(S(=O)(=O)NCc3ccccc3)ccc2C)c1OC,-18%,/,-7%,-7,-28%,-10%
CCCCCCCn1c2c(c(=N)c3c1CCC3)CCCC2,4.5µM*,3%,?,-95*,?,3.2µM*
O=C1NC(=S)N/C1=C/c1cccc([N+](=O)[O-])c1,4%,1%,1%[46.1 µM],-22,11%,-2%
CN1CCN(C(=O)CCN2C(=O)/C(=C/c3ccccc3Cl)SC2=S)CC1,?,-1%,?,-85*,-30%[46.1 µM],-28%
Cc1cc(NCc2ccccc2)n2ncc(-c3ccccc3)c2n1,?,2%,?,11,?,7%
COCCN1Cc2cc(C(=O)OC)c3c(c2C1=O)c1cc(OC)ccc1n3S(=O)(=O)c1ccc(C)cc1,/,/,/,-32,/,/
CC(C)Oc1ccc(CNC(=O)Cc2ccc(NC(=O)N3CCSc4ncccc43)cc2)cc1,/,/,/,0,-11%[46.1 µM],-19%
Cn1c(C(=O)N2CCCC(C(=O)NCCc3ccccc3)C2)cc2sccc21 (centres undefined),?,-2%,?,-97*,?,/
Cc1ccc(C)c(CN2C(=O)c3ccccc3Sc3ccc(C(=O)NCc4cccs4)cc32)c1,/,/,/,-62*,-11%[46.1 µM],-4%
O=c1cc(-c2ccccc2)[nH]c2nc3ccccc3n12,-13%,-7%,5.8µM*,220,?,-39%
